Compound activity from PubChem.
The list is not random: actives were taken first. Their share in the collection is about 6.1%.
ATXN viability – Viability Counterscreen for Primary qHTS for Inhibitors of ATXN expression. S2 cells (HEK-293 line with an ATXN2-luciferase reporter) viability, CellTiter-Fluor protease fluorescence, 24 h. Potency, µM (highest dose often 56.7 µM), actives largely listed as cytotoxic. 400,000 compounds, 0.49% hits; further: nearly all actives have a fitted effect of over 40% in size
HepG2 viability – qHTS for Inhibitors of TGF-b: Cytotox Counterscreen; Potency, µM (top dose mostly 46.1 µM), inactives show top-dose activity change, negative = cytotoxicity, hits mostly cytotoxic; 410,000 compounds, 0.76% hits; HepG2 CAGA-GFP viability, ATP luminescence, 18 h
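HepG2 CAGA-GFP cells (1000/well, DMEM with 1% FBS) received compound, then TGF-beta at 500 pg/mL final, and were incubated 18 hours at 37 degrees C. Viability was read by CellTiter-Glo luminescence. Media-only wells were set as complete cell-killing and DMSO as no toxicity.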
RORg inh – qHTS for inhibitors of ROR gamma transcriptional activity. Nuclear receptor ROR-gamma (Mus musculus), P51450. Drosophila S2 Gal4-RORgamma UAS-luciferase reporter, 20 h. Potency, µM (titrated, usually from 53.6 µM), for the others: at the top dose activity change, negative = inhibition, hits mostly inhibitors. 310,000 compounds, 5.4% hits. AID 2551, 2010; further: on the % scale 0 is the no-effect control and ±100 the full control effect; nearly all actives have a fitted effect of over 60% in size
Target sequence (P51450 whole entry, looked up, the tested form may be a part): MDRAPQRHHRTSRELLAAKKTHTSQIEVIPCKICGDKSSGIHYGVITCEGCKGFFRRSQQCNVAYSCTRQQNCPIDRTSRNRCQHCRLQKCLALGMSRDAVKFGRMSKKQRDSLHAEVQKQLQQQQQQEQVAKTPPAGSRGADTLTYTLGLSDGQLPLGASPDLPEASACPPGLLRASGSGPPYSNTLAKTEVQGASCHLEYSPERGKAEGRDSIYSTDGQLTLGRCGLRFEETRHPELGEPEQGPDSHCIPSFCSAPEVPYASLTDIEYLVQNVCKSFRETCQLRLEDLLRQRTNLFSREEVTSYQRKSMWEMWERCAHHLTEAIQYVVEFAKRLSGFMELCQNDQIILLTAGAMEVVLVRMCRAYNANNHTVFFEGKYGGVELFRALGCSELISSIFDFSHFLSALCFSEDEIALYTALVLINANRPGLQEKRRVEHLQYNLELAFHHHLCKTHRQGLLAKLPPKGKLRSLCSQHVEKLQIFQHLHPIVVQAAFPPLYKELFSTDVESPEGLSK
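Drosophila Schneider cells stably carrying a metallothionein-driven Gal4 DBD–ROR gamma fusion and a UAS-Photinus luciferase reporter were exposed to compound for 1 hr, then induced with copper sulfate (700 uM final) for 20 hr at ambient temperature before luminescence reading.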
TGFb SMAD3 inh – qHTS for Inhibitors of TGF-b | HepG2 CAGA-GFP TGF-b/SMAD3 reporter, GFP fluorescence, 18 h; TGF-beta stimulated, 500 pg/mL final | Potency, µM (series often up to 46.1 µM), for inactives: at the top dose activity, negative = inhibition, actives largely listed as inhibitors | 410,000 compounds, 1.2% hits; further: on the % scale 0 is the no-effect control and ±100 the full control effect; nearly all actives have a fitted effect of over 65% in size
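HEPG2 CAGA-GFP reporter cells (1000/well, DMEM with 1% FBS) received compounds, then recombinant TGF-beta at 500 pg/mL final for 18 hours at 37 degrees C. Per-cell GFP summed per well was normalised to unstimulated and stimulated DMSO controls before curve fitting.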
ATXN2 expr inh – Primary qHTS for Inhibitors of ATXN expression; AID 1745845, 2022; 360,000 compounds, 0.72% hits; Potency, µM (series often up to 57 µM), inactives show top-dose activity change, negative = inhibition, hits mostly inhibitors; HEK-293 ATXN2-luciferase reporter, luminescence, 24 h; further: on the % scale 0 is the no-effect control and ±100 the full control effect; nearly all actives have a fitted effect of over 55% in size
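ATXN2-luciferase reporter cells (luciferase flanked by upstream and downstream ATXN2 gene portions) were treated 24 h at 37 °C with compounds at up to 57 uM. SteadyGlo luminescence gave expression; GF-AFC fluorescence gave viability.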
Gal4-VP16 FLuc – VP16 counterscreen qHTS for inhibitors of ROR gamma transcriptional activity; Potency, µM (top dose mostly 53.6 µM), for the others: top-dose activity, negative = inhibition, usual class: inhibitors; AID 2546, 2010; 310,000 compounds, 3.5% hits; Drosophila S2 Gal4-VP16 UAS-luciferase, luminescence, 20 h;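 further: Gal4-VP16 expression switched on by copper sulfate through the metallothionein promoter; on the % scale 0 is the no-effect control and ±100 the full control effect; nearly all actives have a fitted effect of over 50% in size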
Starred values were filed as active, the others as inactive; i = inactive; ? = inconclusive; . = not tested or not shown; [ ] = remark or other dose. The call rests on the fitted dose curve; in most records, active means well fitted curve in the direction sought with a large enough effect; inconclusive means small, poorly fitted or top-dose-only effect, or another doubt; inactive means no such curve, though single readings can be large; an effect the other way counts as inactive or inconclusive. Potency means the concentration at half of the fitted maximal effect.

SMILES	ATXN viability	HepG2 viability	RORg inh	TGFb SMAD3 inh	ATXN2 expr inh	Gal4-VP16 FLuc
CCCn1c(CC)nc([N+](=O)[O-])c1S(=O)(=O)c1ccccc1	.	11µM*	7.9µM*	?	?	18µM*
N#Cc1cccc(-c2ccc3ncnc(NCCN4CCOCC4)c3c2)c1	.	.	30%	.	.	-10%
O=C(Nc1sc2c(c1C(=O)NCc1ccccc1)CCCC2)c1cc(=O)c2cc(Cl)ccc2o1	i	-1%	.	0%	7%	.
CN(C)c1ccc(/C=C/c2c([N+](=O)[O-])c(=O)n(C)c(=O)n2C)cc1	i	-21%	3%	0%	-13%	-4%
C/C(CC(=O)N1CCCC1)=N\NC(=O)c1cc2ccccc2cc1O	i	34%	6.3µM*	-19%	.	?
O=C(ONC1=NCCCCC1)c1cccc([N+](=O)[O-])c1	i	-1%	7.1µM*	0%	-27%[11.3 µM]	-27%
COc1ccc(Nc2nc3ccccc3n2C)cc1	i	-1%	-22%	-4%	54%	7%
CC(C)c1ccc(NC(=O)CCS(=O)(=O)c2ccc3c(c2)CC(=O)N3C)cc1	i	-18%	.	?	5%	.
CSc1nnc(C(C)(C)C)c(=O)n1/N=C/c1ccccc1	?	27%	17%	50%	-13%	7%
COCCn1c(C)cc(C(=O)Cn2nc(C(=O)O)c3ccccc3c2=O)c1C	i	36%	5.6µM*	24%	.	?
Cc1cccc(Nc2nc(-c3cccs3)cs2)n1	i	-19%	?	13µM*	108%	?
O=c1oc2ccc3ccccc3c2cc1-c1nnc(Nc2ccc(Cl)cc2Cl)s1	i	1%	.	1%	12%	.
Cc1cc(C(=O)NC(=S)Nc2ccccc2N2CCOCC2)ccc1[N+](=O)[O-]	i	-29%	2.8µM*	-12%	2%	14µM*
COc1ccc(-c2noc(CSc3nnc(C)n3-c3cccc(C)c3)n2)cc1	i	-16%	.	-19%	-16%	.
C/C(=N/NC(=O)c1ccccc1O)c1ccc(N2C(=O)C3CCCCC3C2=O)cc1 (stereo not given)	i	-5%	13µM*	-55%	4%	?
COC(=O)c1ccccc1N(C)S(=O)(=O)c1cc2c3c(c1)CC(=O)N3CCC2	i	2%	.	-24%	0%	.
Cc1nc2nc(-c3ccccc3)cn2nc1C	.	-46%	10µM*	1%	16µM*	?
c1ccc(N/N=C2\CCCc3ccccc32)nc1	i	-19%	13µM*	0%	-31%	?
O=C(CN1CCN(Cc2ccccc2)CC1)N/N=C/c1ccc(Br)s1	i	-7%	5.6µM*	-10%	-28%	10µM*
Cc1cccc(N2CCN(S(=O)(=O)c3ccc4c(c3)NC(=O)C(C)S4)CC2)c1C (stereo not given)	i	0%	36%	16µM*	-24%	-9%
Oc1cccc(/C=N/N(Cc2ccccc2)c2ccccc2)c1	i	13µM*	-24%	?	-9%	-8%
CCCCn1c(N)c(C(=S)NC(=O)CC(C)C)c(=O)n(C)c1=O	?	-48%	1.1µM*	?	-21%	1.1µM*
CC(C)Nc1nc(NNc2nc(Cl)nc(NC(C)(C)C)n2)nc(NC(C)C)n1	i	-4%	0.4µM*	-24%	.	1.8µM*
COc1cccc(/C=N/NC(=O)c2cc(-c3cccn3C)n[nH]2)c1O	?	-26%	1µM*	1%	?	2.8µM*
O=C(NCCOCCn1c(=O)oc2ccccc21)Nc1cccc(Cl)c1	?	-28%	.	?	?	.
SMILES	ATXN viability	HepG2 viability	RORg inh	TGFb SMAD3 inh	ATXN2 expr inh	Gal4-VP16 FLuc
COc1ccc(N2CC(NC(=O)CCCc3ccccc3)CC2=O)cc1 (stereo not given)	.	-8%	.	0%	.	.
Fc1cccc(NC(=S)NCc2ccccn2)c1	i	-1%	-36%[10 µM]	-12%	11%	?
CCSc1nc2ccccc2n1C(=O)/C=C\c1ccc(OC)c(OC)c1	?	-3%	10µM*	-27%	13µM*	10µM*
NC(=S)N/N=C/c1coc2c(ccc3ccccc32)c1=O	i	6%	5.6µM*	2%	3%	7.9µM*
COc1ccccc1C(=O)Nc1ccc2c(c1)CCCN2C(=O)c1ccccc1	i	13µM*	12%	2%	-14%	4%
CC(C)(C)C(=O)N1CCc2cc(-c3csc(N)n3)ccc21	i	-30%	13µM*	7%	?	10µM*
Cc1ccc(Cc2c(-c3ccc(Br)cc3)nc3cc(C)ccn23)cc1	?	1%	.	13%	54%	.
COc1cccc(N(C(=O)CCl)C(C(=O)NCCc2ccccc2)c2cccs2)c1 (stereo not given)	32µM*	-106%	13µM*	13µM*	?	-18%
CCN1CCc2c(sc(NC(=O)c3ccc(S(=O)(=O)N(C)CC4CCCO4)cc3)c2C(N)=O)C1 (stereo not given)	i	0%	0%	3%	-16%	-13%
NS(=O)(=O)c1cccc(NC(=O)CSc2nn(-c3ccccc3)c(=S)s2)c1	i	-8%	?	-9%	3%	-18%
O=C(CN1CCSc2ccccc21)NCc1ccccc1F	i	-4%	.	0%	18%	.
CCC(CN)=C(c1ccccc1)c1ccccc1	i	.	.	.	?	.
COc1ccc(-c2cn[nH]c2-c2ccc(OCC(=O)NN)cc2O)cc1OC	i	2%	?	5%	10%	7%
C/C(=N\NC(=O)c1cc(-c2cccs2)nc2ccccc12)c1ccccn1	i	-14%	0.1µM*	?	2.8µM*	0.56µM*
Cc1cnc(SCCc2ccncc2)nc1C	.	.	13µM*	.	.	?
Cc1ccc(Nc2nc3ccccc3[nH]2)nc1	?	-3%	5µM*	-47%	-30%	5µM*
